Test results taken from PubChem BioAssay AID1527 (The Scripps Research Institute Molecular Screening Center, 2009).
The whole screen tested about 290,000 compounds, of which about 2,600 (0.9%) were called active.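 How the source made its calls: active means inhibition above the mean of all tested compounds plus 3 SD, cutoff set per screening run (cut at about 7.5% in these data); inactive means the rest.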 Many of the other results were omitted from the sample, so actives are more common in it than they were.

Each molecule was assayed on VIM-2 metallo-beta-lactamase (Pseudomonas aeruginosa) (assay: VIM-2 metallo-beta-lactamase inhibitors, primary screen, biochemical, epi-absorbance readout, Pseudomonas aeruginosa enzyme (AID 1527;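 further: red hydrolysis product quenches plate fluorescence so inhibitors raise well fluorescence; 0% = enzyme with DMSO and 100% = DMSO without enzyme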)). Conditions: purified VIM-2, nitrocefin hydrolysis, epi-absorbance fluorescence; at 5.6 µM; active compounds read high.

Compound | inhibition
Cc1ccccc1-c1n[nH]c(=S)n1C | 2.67% (inactive)
O=C(NNS(=O)(=O)c1ccccc1)c1cnn(-c2ccc(Cl)cc2)c1C(F)(F)F | -0.91% (inactive)
CSc1nc2ccccc2c(=O)n1Cc1ccc(F)cc1 | -1.75% (inactive)
COc1cc(OC)c(NS(=O)(=O)c2cn(C)cn2)cc1Cl | -2.52% (inactive)
O=C(NCCN1CCN(Cc2ccccc2)CC1)c1cc2c(=O)[nH]c3ccccc3c2s1 | 7.06% (inactive)
CCOC(=O)C(Cc1ccc(N)cc1)N1C(=O)c2ccccc2C1=O (configuration not stated) | -2.51% (inactive)
Cc1ccccc1C(CC(=O)c1cccs1)C(C#N)C#N (configuration not stated) | -2.96% (inactive)
FC(F)(F)c1nnc2c3ccccc3c(Cl)nn12 | 4.08% (inactive)
Cc1cc(C)c([N+](=O)[O-])cc1-c1ccc(/C=N/NC(=O)c2nonc2N)o1 | -3.27% (inactive)
CC(=O)c1nc2ccccc2n1Cc1ccccc1 | -0.19% (inactive)
COc1ccc(Cc2nnc(NC(=O)Cc3cccs3)s2)cc1 | -3.71% (inactive)
CCn1cc(S(=O)(=O)c2cccc(C)c2)c(=O)c2cc(F)c(N3CCN(C)CC3)cc21 | 12.1% (active)
O=C(NCC1CCCO1)c1ccccc1-c1nc(-c2ccccc2Cl)no1 (configuration not stated) | -2.71% (inactive)
Cc1cc(OCC(=O)Nc2c(C)n(C)n(-c3ccccc3)c2=O)ccc1[N+](=O)[O-] | -4.47% (inactive)
Cn1c2ccccc2c(=O)c2c(O)cccc21 | 16.8% (active)
O=S(=O)(NC1CCCCC1N1CCCCC1)c1ccc(Cl)cc1 (configuration not stated) | -1.53% (inactive)
Cc1ccc(S(=O)(=O)N(CC(=O)NCCSC2CCCCC2)c2ccccc2F)cc1 | -2.1% (inactive)
Cc1ccc2c(C)c(C(=O)N3CCN(c4ccncc4)CC3)oc2c1C | 3.45% (inactive)
COc1ccc(CNc2cc(C)cc(C)c2)cc1OC | -0.65% (inactive)
Cc1ccc2nc3n(c(=O)c2c1)CCC3 | -2.8% (inactive)
CC(C)n1c(=O)[nH]c2cc(C(=O)Nc3ccccc3)ccc21 | -0.68% (inactive)
Cc1ccc(NC(=O)C2CC2c2ccccc2)cc1 (configuration not stated) | -1.58% (inactive)

Compound | inhibition
CCC(C(=O)NC1CCCCC1)N(C(=O)c1snc(C(N)=O)c1N)c1ccc(OC)cc1OC (configuration not stated) | -1.99% (inactive)
Cc1ccc2nc(Nc3ccccc3)cc(C)c2c1 | 0.49% (inactive)
Cc1cccnc1CC(C)NC(=O)c1cc(COc2cncc(Cl)c2)on1 (configuration not stated) | -1.87% (inactive)
CNC(=O)c1ccsc1NC(=O)c1ccc(S(=O)(=O)N2CCc3ccccc32)cc1 | -1.27% (inactive)
COc1ccc2c(c1OC)C(=O)N(c1ccc(O)cc1)C2 | -1.4% (inactive)
O=C(CCC1CCCN(C(=O)c2ccc(F)c(F)c2)C1)N1CCN(c2ccccn2)CC1 (configuration not stated) | -0.15% (inactive)
O=C(Nc1nc2ccccc2s1)c1ccc2c(c1)OCO2 | -3.05% (inactive)
CNc1nc2c(C)cccn2c(=O)c1C=Nc1ccc(OC)cc1 | 4.33% (inactive)
COc1ccc(/C=C/C(=O)NC(=S)N2CCCC(C(N)=O)C2)cc1 (configuration not stated) | -3% (inactive)
CCc1cc(=O)oc2c(C)c(OCC(=O)NCCN3CCOCC3)ccc12 | 6.89% (inactive)
COc1cc(NC(=O)C2=C(C)OCCS2)c(Cl)cc1C(=O)NCCN1CCN(C)CC1 | 25.9% (active)
COc1ccc(CCNC(=O)c2ccc3c(c2)NC(=O)C(N2CCOCC2)S3)cc1OC (configuration not stated) | 0.07% (inactive)
CCOCCCNc1c(CC)c(C)c(C#N)c2nc3ccccc3n12 | 12.7% (active)
Cc1ccccc1C(=O)NC(=S)NC1CC1 | -2.76% (inactive)
COC(=O)c1ccccc1NC(=S)NC(=O)c1ccccc1F | -1.44% (inactive)
CC1CCN(CCCn2c(SCC(=O)NC3CCCC3)nc3ccccc3c2=O)CC1 | -1.12% (inactive)
Cc1occc(=O)c1OCc1ccc(F)cc1 | -1.42% (inactive)
CCOc1ccc2[nH]c(C(=O)N/N=C/c3cccc(OC)c3OC)cc2c1 | -0.14% (inactive)
CCOc1ccccc1NC(=S)N1CCN(c2cccc(C)c2C)CC1 | -0.35% (inactive)
CN(C)CCCn1c(=O)n(Cc2ccccc2)c(=O)c2c3c(sc21)CCCCC3 | -0.19% (inactive)
COc1ccc(Cl)cc1C(=O)NNC(=O)c1nc2nc(C)cc(C)n2n1 | 10.3% (active)
c1ccc(-c2nccc(-c3ccc(-n4cnc5ccccc54)cc3)n2)nc1 | 59.9% (active)

Compound | inhibition
O=C(N/N=C/c1cccnc1)c1ccc(NC(=O)c2ccc(F)cc2)cc1 | -0.77% (inactive)
CCCn1c(SCC(=O)c2ccc3c(c2)OCCO3)nnc1C(C)C | 9.77% (active)
CCC1CCCCN1CCCNC(=O)c1cc2c(Cl)nc3ccccc3c2s1 (configuration not stated) | 19.5% (active)
CCN(CC)CCOc1ccc2c(c1)C(=NNC(=O)c1ccccn1)c1cc(OCCN(CC)CC)ccc1-2 | 29.9% (active)
Cc1nn(C)c(Oc2ccccc2)c1CCNS(=O)(=O)c1ccc(F)cc1 | -2.13% (inactive)
COCCCNC(NC(=O)c1ccc(C)cc1)C(Cl)(Cl)Cl (configuration not stated) | -1.71% (inactive)
Cc1c(C)c2c(OCC(=O)N[C@@H](C(=O)O)c3ccccc3)cc3c(c2oc1=O)CCC(C)(C)O3 | 10.8% (active)
O=C(NCCCN1CCOCC1)c1cnn2c(-c3ccccc3)cc(-c3ccccc3)nc12 | 23.4% (active)
CN(C)c1ccnc2sc(C(=O)c3ccccc3)c(N)c12 | -2.05% (inactive)
Cc1ccccc1NC(=S)NC(=O)Cc1ccc(Cl)cc1 | -0.97% (inactive)
NC(=O)c1ccc(NC(=O)COC(=O)c2c3c(nc4ccccc24)/C(=C\c2ccc4c(c2)OCO4)CCC3)cc1 | 20.7% (active)
CCn1c(=O)n(CC)c2cc(N3CCCC3)c(NC(=O)c3ccccc3Br)cc21 | 0.64% (inactive)
O=C(CN1CCN(S(=O)(=O)c2cc(Cl)ccc2Cl)CC1)c1ccc(O)c(O)c1 | 2.29% (inactive)
C=CCOc1cccc(C2NC(=O)c3ccccc3O2)c1 (configuration not stated) | -2.16% (inactive)
CCOC(=O)C1(c2ccccc2)NC(c2ccc(N(C)C)cc2)C2C(=O)N(C)C(=O)C21 (configuration not stated) | -1.25% (inactive)
COc1cccc(N(C(=O)c2snc(C(N)=O)c2N)C(C(=O)NCC2CCCO2)c2c[nH]c3ccccc23)c1 (configuration not stated) | -0.46% (inactive)
CS(=O)(=O)Nc1ccccc1N=C(c1ccccc1)c1ccccc1 | -0.7% (inactive)
CN1CCN(c2cc3c(cc2F)c(=O)c(C(=O)O)cn3CCF)CC1 | -0.28% (inactive)
CCOC(=O)N1CCN(C(=O)C2CCN(S(=O)(=O)c3cc(Cl)ccc3OCC)CC2)CC1 | -1.98% (inactive)
COCCCn1c(SCC(=O)NC2CCCC2)nnc1-c1ccccc1 | -3.05% (inactive)
Cc1cc(NCc2ccco2)n2c(nc3ccccc32)c1C#N | 23.1% (active)
Cc1cc(C)c2nc(SCCC#N)nc(C)c2c1 | 0.46% (inactive)

Compound | inhibition
COc1cc(/C=N/Nc2nn3cnnc3c3ccccc23)cc(OC)c1OC | 25.2% (active)
Cc1ccc(CN(N=Nc2nonc2N)c2nonc2N)c(C)c1 | -1.22% (inactive)
CCCCn1c(SCC(=O)N2CCOCC2)nc2c1c(=O)n(C)c(=O)n2C | 1.45% (inactive)
O=C(CSc1ccc(-c2ccco2)nn1)Nc1cccc(F)c1 | -1.64% (inactive)
CC1CCN(C(=O)c2ccc3c(c2)NC(=O)CN3)CC1 | -1.26% (inactive)
COc1ccc(Cc2nnc(NS(=O)(=O)Cc3ccccc3)s2)cc1 | 13.9% (active)
CC1CCN(C2=NC(=O)/C(=C/c3ccc(O)cc3)S2)CC1 | 1.8% (inactive)
CCN1CCN(CCNC(=O)c2ccc(/C=C3/Sc4ccccc4N(Cc4cccc(C)c4)C3=O)cc2)CC1 | -2.77% (inactive)
Cn1c(=O)c2c(nc(N3CCCCCC3)n2CC(=O)c2ccc(Br)cc2)n(C)c1=O | -2.28% (inactive)
Cc1ccc(NC(=O)c2cccnc2C(=O)Nc2ccc(C)cc2)cc1 | -0.75% (inactive)
CCC(NC(=O)c1cc(COc2ccc(F)c(F)c2)on1)c1ccncc1 (configuration not stated) | 1.14% (inactive)
COc1ccc(C)cc1S(=O)(=O)N(CC(=O)Nc1cccc([N+](=O)[O-])c1)c1ccc(C)cc1 | -0.96% (inactive)
CN(C)CCCN(C(=O)c1ccc(S(=O)(=O)N2CCCc3ccccc32)cc1)c1nc2ccc(F)cc2s1 | -1.07% (inactive)
COC(=O)c1ccc(NC(=O)CSc2nnc(C3CC3)n2C)cc1 | -2.19% (inactive)
CC(CCc1ccccc1)NC(=O)c1cnc(Cl)c(Cl)c1 (configuration not stated) | -3.59% (inactive)
COc1ccc(-n2c(-c3ccc(OC)c(OC)c3)n[nH]c2=S)cc1 | 9.11% (active)
CCN(CCn1cccn1)Cc1nc(-c2ccc(C(=O)OC)cc2)no1 | 0.55% (inactive)
Cc1cccc(NC(=O)C2CCCN(C(=O)NCc3ccccc3)C2)c1C (configuration not stated) | 0.69% (inactive)
Cn1c(C(=O)NCCCN2CCN(c3cccc(Cl)c3)CC2)cc2c(=O)n(C)c3ccccc3c21 | -1.03% (inactive)
CCN(CC)CCCNC(=O)c1cn(C)c2ccc(S(=O)(=O)N(C)C3CCCCC3)cc2c1=O | 2.02% (inactive)
CC(C(=O)NC1CCCCC1)N1C(=O)c2cccc3cccc1c23 (configuration not stated) | 0.01% (inactive)
